From PubChem BioAssay (NCATS)
“And” between values parts separate entries of the source, which are not always exact repeats. Identical values can stand only once. Inconclusive results are not listed. Where a call stands in place of a potency, no number is given. Some compounds were tested as several samples or in several runs, with calls that do not always agree. The source made the active and inactive calls. Unless noted, calls come from the whole dose curve; as a rule, active = well fitted curve in the direction sought with a large enough effect; inconclusive = small, poorly fitted or top-dose-only effect, or another doubt; inactive = no such curve, though single readings can be large; an effect the other way counts as inactive or inconclusive.

Assays:
[1] = target: ATP-dependent 6-phosphofructokinase (Trypanosoma brucei brucei) (UniProt O15648); assay: qHTS Assay to Find Inhibitors of T. brucei phosphofructokinase: hit validation (AID 492961);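 note: luminescence reports ADP formed as PFK phosphorylates fructose-6-phosphate with ATP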
Method in brief: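 Measures ADP output of PFK (1.25 nM) at 0.1 mM ATP, 0.5 mM F6P, pH 8.0 TEA buffer with 5 mM MgCl2. No-enzyme wells define full inhibition; uninhibited enzyme wells define zero.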

[2] = target: Luciferin 4-monooxygenase (Photinus pyralis) (UniProt P08659); assay: Biochemical firefly luciferase enzyme assay for NPC (AID 624030);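 note: purified P. pyralis luciferase at 10 nM with luciferin and ATP substrate; nearly all actives have a fitted effect of over 70% in size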
Method in brief: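 Direct inhibition of firefly luciferase enzyme (10 nM final, 50 mM Tris Acetate) assessed by luminescence within 5 minutes. Percent activity scaled between DMSO and PTC124 positive control, with concentration-effect curves classified by fit quality and response.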

[3] = S16 Schwann cell PMP22 intronic element beta-lactamase assay (AID 624044; calls by dose curve; note: nearly all actives have a fitted effect of over 15% in size); conditions: S16 rat Schwann cells, PMP22 element beta-lactamase FRET, 24 h; ratio activity, negative = inhibition: at 38.3 µM (top of the series)
Method in brief: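 Rat S16 Schwann cells with beta-Lac driven by a PMP22 intronic element, compound-treated 24 h at 37 °C. LiveBLAzer FRET B/G read: 460 nm normalized to potassium clavulanate vs DMSO; 535 nm FRET as viability; concentration-effect curves classified.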

[4] = qHTS profiling for inhibitors of Plasmodium falciparum proliferation (AID 504749); note: potency is the fitted concentration of half-maximal effect; for all read-outs here: nearly all actives have a fitted effect of over 60% in size; conditions: P. falciparum in erythrocytes, SYBR Green DNA, 72 h; for activity, negative = inhibition: at 28.7 µM (top of the series)
Method in brief: (§1)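 Three-day growth assay of blood-stage parasites in erythrocytes (0.3% parasitemia, 2.5% hematocrit) at 37 C, 5% CO2, quantified by SYBR Green DNA staining after overnight detergent lysis.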

[5] = test system: AA1029; assay: as above; conditions: P. falciparum in erythrocytes, SYBR Green DNA, 72 h; series mostly up to 28.7 µM
Method in brief: as §1

[6] = test system: CP185; assay: as above; conditions: P. falciparum in erythrocytes, SYBR Green DNA, 72 h; series mostly up to 28.7 µM
Method in brief: as §1

[7] = test system: CP192; assay: as above; conditions: P. falciparum in erythrocytes, SYBR Green DNA, 72 h; series mostly up to 28.7 µM
Method in brief: as §1

[8] = test system: CP211; assay: as above; conditions: P. falciparum in erythrocytes, SYBR Green DNA, 72 h; series mostly up to 28.7 µM
Method in brief: as §1

[9] = test system: CP238; assay: as above; conditions: P. falciparum in erythrocytes, SYBR Green DNA, 72 h; series mostly up to 28.7 µM
Method in brief: as §1

[10] = test system: CP262; assay: as above; conditions: P. falciparum in erythrocytes, SYBR Green DNA, 72 h; series mostly up to 28.7 µM
Method in brief: as §1

[11] = test system: CP269; assay: as above; conditions: P. falciparum in erythrocytes, SYBR Green DNA, 72 h; series mostly up to 28.7 µM
Method in brief: as §1

[12] = test system: CP286; assay: as above; conditions: P. falciparum in erythrocytes, SYBR Green DNA, 72 h; series mostly up to 28.7 µM
Method in brief: as §1

[13] = test system: CP329; assay: as above; conditions: P. falciparum in erythrocytes, SYBR Green DNA, 72 h; series mostly up to 28.7 µM
Method in brief: as §1

[14] = test system: Dd2; assay: as above; conditions: P. falciparum in erythrocytes, SYBR Green DNA, 72 h; series mostly up to 28.7 µM
Method in brief: as §1

[15] = test system: ECU; assay: as above; conditions: P. falciparum in erythrocytes, SYBR Green DNA, 72 h; series mostly up to 28.7 µM
Method in brief: as §1

[16] = test system: N140; assay: as above; conditions: P. falciparum in erythrocytes, SYBR Green DNA, 72 h; series mostly up to 28.7 µM
Method in brief: as §1

[17] = test system: CP315; assay: as above; conditions: P. falciparum in erythrocytes, SYBR Green DNA, 72 h; series mostly up to 28.7 µM
Method in brief: as §1

[18] = test system: FAB9; assay: as above; conditions: P. falciparum in erythrocytes, SYBR Green DNA, 72 h; series mostly up to 28.7 µM
Method in brief: as §1

[19] = test system: JCK; assay: as above; conditions: P. falciparum in erythrocytes, SYBR Green DNA, 72 h; series mostly up to 28.7 µM
Method in brief: as §1

[20] = test system: PC49; assay: as above; conditions: P. falciparum in erythrocytes, SYBR Green DNA, 72 h; series mostly up to 28.7 µM
Method in brief: as §1

Sequence of ATP-dependent 6-phosphofructokinase (Trypanosoma brucei brucei) (O15648 whole entry, looked up): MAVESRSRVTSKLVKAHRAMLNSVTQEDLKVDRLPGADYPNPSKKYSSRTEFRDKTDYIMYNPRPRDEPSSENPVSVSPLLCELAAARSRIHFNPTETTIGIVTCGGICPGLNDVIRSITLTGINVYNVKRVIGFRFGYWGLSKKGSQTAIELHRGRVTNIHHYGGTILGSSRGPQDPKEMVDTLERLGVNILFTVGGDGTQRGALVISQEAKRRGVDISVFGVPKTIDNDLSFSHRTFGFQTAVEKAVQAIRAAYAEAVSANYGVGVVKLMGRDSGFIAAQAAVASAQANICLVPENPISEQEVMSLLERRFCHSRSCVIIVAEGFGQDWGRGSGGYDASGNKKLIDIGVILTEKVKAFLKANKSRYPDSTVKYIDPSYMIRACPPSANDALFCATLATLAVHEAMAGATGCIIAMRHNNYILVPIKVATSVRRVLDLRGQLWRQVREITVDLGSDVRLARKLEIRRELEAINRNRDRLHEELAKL
Sequence of Luciferin 4-monooxygenase (Photinus pyralis) (P08659 whole entry, looked up): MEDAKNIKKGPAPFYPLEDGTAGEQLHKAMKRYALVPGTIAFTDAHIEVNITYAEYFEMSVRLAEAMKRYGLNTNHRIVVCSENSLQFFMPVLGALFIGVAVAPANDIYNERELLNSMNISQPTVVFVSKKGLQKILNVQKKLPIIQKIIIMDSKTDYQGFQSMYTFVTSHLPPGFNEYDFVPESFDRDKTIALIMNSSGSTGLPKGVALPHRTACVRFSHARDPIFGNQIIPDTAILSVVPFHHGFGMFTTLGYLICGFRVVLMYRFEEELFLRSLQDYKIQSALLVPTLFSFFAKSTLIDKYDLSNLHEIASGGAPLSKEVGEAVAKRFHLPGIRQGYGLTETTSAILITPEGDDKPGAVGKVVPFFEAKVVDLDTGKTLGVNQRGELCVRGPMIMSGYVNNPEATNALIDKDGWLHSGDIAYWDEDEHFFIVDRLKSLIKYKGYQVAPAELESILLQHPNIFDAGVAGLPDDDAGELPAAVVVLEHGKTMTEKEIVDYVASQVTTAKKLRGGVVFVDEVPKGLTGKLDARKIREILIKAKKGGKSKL

## C[C@]12C=CC(=O)N[C@@H]1CC[C@@H]1C2CC[C@]2(C)C(C(=O)Nc3cc(C(F)(F)F)ccc3C(F)(F)F)CC[C@@H]12 (some centres undefined)
[1]
  Potency: inactive
[2]
  Potency: inactive
[3]
  Potency: inactive
[4]; parasite line A
  activity, negative = inhibition: -5.45% (inactive)
[4]; parasite line B
  Potency: 11.2 µM (active)
[5]
  Potency: inactive
[6]
  Potency: inactive
[7]
  Potency: inactive
[8]
  Potency: inactive
[9]
  Potency: inactive
[10]
  Potency: inactive
[11]
  Potency: inactive
[12]
  Potency: 6310 nM (active)
[13]
  Potency: inactive
[14]
  Potency: inactive
[15]
  Potency: inactive
[16]
  Potency: inactive

## Cc1c(C)c2c(c(C)c1O)CCC(C)(CCCC(C)CCCC(C)CCCC(C)C)O2 (centres undefined)
[1]
  Potency: inactive
[2]
  Potency: inactive
[3]
  Potency: inactive
[4]; parasite line A
  activity, negative = inhibition: 15.7% (inactive)
[4]; parasite line B
  activity, negative = inhibition: 8.58% (inactive)
[5]
  Potency: inactive
[6]
  Potency: inactive
[7]
  Potency: inactive
[8]
  Potency: inactive
[9]
  Potency: inactive
[10]
  Potency: inactive
[11]
  Potency: inactive
[12]
  Potency: inactive
[17]
  Potency: inactive
[13]
  Potency: inactive
[15]
  Potency: inactive
[18]
  Potency: inactive
[19]
  Potency: inactive
[16]
  Potency: inactive
[20]
  Potency: inactive

## Cc1cc2nc3c(=O)[nH]c(=O)nc-3n(CC(O)C(O)C(O)COP(=O)(O)O)c2cc1C (centres undefined)
[1]
  Potency: inactive
[2]
  Potency: inactive
[3]
  Potency: inactive
[4]; parasite line A
  activity, negative = inhibition: -0.201% (inactive)
[4]; parasite line B
  activity, negative = inhibition: 1.68% (inactive)
[5]
  Potency: inactive
[6]
  Potency: inactive
[7]
  Potency: inactive
[8]
  Potency: inactive
[9]
  Potency: inactive
[10]
  Potency: inactive
[11]
  Potency: inactive
[12]
  Potency: inactive
[17]
  Potency: inactive
[13]
  Potency: inactive
[14]
  Potency: inactive
[15]
  Potency: inactive
[18]
  Potency: inactive
[19]
  Potency: inactive
[16]
  Potency: inactive
[20]
  Potency: inactive

## Clc1ccc(CS[C@@H](Cn2ccnc2)c2ccc(Cl)cc2Cl)cc1
[1]
  Potency: inactive
[2]
  Potency: inactive
[3]
  Potency: inactive
[4]; parasite line A
  Potency: 3.16 µM (active)
[4]; parasite line B
  Potency: 2.24 µM (active)
[5]
  Potency: 3550 nM (active)
[6]
  Potency: 3980 nM (active)
[11]
  Potency: 6420 nM (active)
[12]
  Potency: 3550 nM (active)
[14]
  Potency: 4470 nM (active)
[15]
  Potency: 1780 nM (active)
[16]
  Potency: 1410 nM (active)

## CNC1=CN(O)C(c2ccccc2)=c2cc(Cl)ccc2=N1
[1]
  Potency: inactive
[2]
  Potency: inactive
[3]
  Potency: inactive
[4]; parasite line A
  Potency: 3.55 µM (active)
[4]; parasite line B
  Potency: 2.24 µM (active) and 11.2 µM (active)
[7]
  Potency: 4260 nM (active)
[8]
  Potency: 4260 nM (active)
[9]
  Potency: inactive
[10]
  Potency: inactive
[11]
  Potency: 3790 nM (active)
[12]
  Potency: 4470 nM (active)
[17]
  Potency: 1900 nM (active)
[13]
  Potency: 3.79 µM (active) and inactive
[14]
  Potency: inactive
[18]
  Potency: 2510 nM (active)
[19]
  Potency: inactive
[20]
  Potency: inactive

## CC1(C)SC2[C@@H](N=CN3CCCCCC3)C(=O)N2[C@H]1C(=O)O (some centres undefined)
[1]
  Potency: inactive
[2]
  Potency: inactive
[3]
  Potency: inactive
[4]; parasite line A
  activity, negative = inhibition: 0.0196% (inactive)
[4]; parasite line B
  activity, negative = inhibition: -13% (inactive)
[5]
  Potency: inactive
[6]
  Potency: inactive
[7]
  Potency: inactive
[8]
  Potency: inactive
[9]
  Potency: inactive
[10]
  Potency: inactive
[11]
  Potency: inactive
[12]
  Potency: inactive
[17]
  Potency: inactive
[13]
  Potency: inactive
[14]
  Potency: inactive
[15]
  Potency: inactive
[18]
  Potency: inactive
[19]
  Potency: inactive
[16]
  Potency: inactive
[20]
  Potency: inactive

## CC(C)(C)NC[C@H](O)CSc1nc(-c2ccc(C(N)=O)s2)cs1
[1]
  Potency: inactive
[2]
  Potency: inactive
[3]
  Potency: inactive
[4]; parasite line A
  activity, negative = inhibition: -8.78% (inactive)
[4]; parasite line B
  activity, negative = inhibition: -3.22% (inactive)
[5]
  Potency: inactive
[6]
  Potency: inactive
[7]
  Potency: inactive
[8]
  Potency: inactive
[9]
  Potency: inactive
[10]
  Potency: inactive
[11]
  Potency: inactive
[12]
  Potency: inactive
[17]
  Potency: inactive
[13]
  Potency: inactive
[14]
  Potency: inactive
[15]
  Potency: inactive
[18]
  Potency: inactive
[19]
  Potency: inactive
[16]
  Potency: inactive
[20]
  Potency: inactive

## CC(C)C(=O)OCC(=O)[C@@]12OC(C3CCCCC3)O[C@@H]1CC1C3CCC4=CC(=O)C=C[C@]4(C)C3[C@@H](O)C[C@@]12C (some centres undefined)
[1]
  Potency: inactive
[2]
  Potency: inactive
[3]
  Potency: inactive
[4]; parasite line A
  Potency: 0.794 µM (active)
[4]; parasite line B
  Potency: 0.562 µM (active)
[5]
  Potency: 891 nM (active)
[6]
  Potency: 794 nM (active)
[8]
  Potency: 1350 nM (active)
[9]
  Potency: 1000 nM (active)
[12]
  Potency: 794 nM (active)
[14]
  Potency: 1410 nM (active)
[15]
  Potency: 1120 nM (active)
[18]
  Potency: 2000 nM (active)
[19]
  Potency: 2510 nM (active)
[16]
  Potency: 794 nM (active)
[20]
  Potency: 1120 nM (active)

## C=C1/C(=C\C=C2/CCC[C@]3(C)[C@@H]([C@H](C)/C=C/[C@@H](O)C4CC4)CC[C@@H]23)C[C@@H](O)C[C@@H]1O
[1]
  Potency: inactive
[2]
  Potency: inactive
[3]
  Potency: inactive
[4]; parasite line A
  activity, negative = inhibition: -4.72% (inactive)
[4]; parasite line B
  activity, negative = inhibition: -23.6% (inactive)
[5]
  Potency: inactive
[6]
  Potency: inactive
[7]
  Potency: inactive
[8]
  Potency: inactive
[9]
  Potency: inactive
[10]
  Potency: inactive
[11]
  Potency: inactive
[12]
  Potency: inactive
[17]
  Potency: inactive
[13]
  Potency: inactive
[14]
  Potency: inactive
[15]
  Potency: inactive
[18]
  Potency: inactive
[19]
  Potency: inactive
[16]
  Potency: inactive
[20]
  Potency: inactive

## C/C=C1/NN(CCCN2CCN(c3cccc(Cl)c3)CC2)C(=O)N1CCOc1ccccc1
[1]
  Potency: inactive
[2]
  Potency: inactive
[3]
  Potency: inactive
[4]; parasite line A
  activity, negative = inhibition: -8.67% (inactive)
[4]; parasite line B
  activity, negative = inhibition: 7.5% (inactive)
[5]
  Potency: inactive
[6]
  Potency: inactive
[7]
  Potency: inactive
[8]
  Potency: inactive
[9]
  Potency: inactive
[10]
  Potency: inactive
[11]
  Potency: inactive
[12]
  Potency: inactive
[17]
  Potency: inactive
[13]
  Potency: inactive
[15]
  Potency: inactive
[18]
  Potency: inactive
[19]
  Potency: inactive
[16]
  Potency: inactive
[20]
  Potency: inactive

## COc1ccc(S(=O)(=O)N2c3ccc(Cl)cc3[C@](O)(c3ccccc3Cl)[C@@H]2C(=O)N2CCC[C@H]2C(N)=O)cc1OC
[1]
  Potency: inactive
[2]
  Potency: inactive
[3]
  Potency: inactive
[4]; parasite line A
  activity, negative = inhibition: -28.5% (inactive)
[4]; parasite line B
  activity, negative = inhibition: -6.86% (inactive)
[6]
  Potency: inactive
[7]
  Potency: inactive
[8]
  Potency: inactive
[9]
  Potency: inactive
[10]
  Potency: inactive
[11]
  Potency: inactive
[12]
  Potency: inactive
[17]
  Potency: inactive
[13]
  Potency: inactive
[14]
  Potency: inactive
[18]
  Potency: inactive
[19]
  Potency: inactive
[20]
  Potency: inactive
